Screening data from PubChem.
AGP1-GFP MLPCN – modulators of AGP1-GFP expression in yeast TOR pathway, primary screen, cell-based, multiplex flow cytometry, S. cerevisiae, MLPCN library. 320,000 tested, 0.02% active. 3 h; GFP as percent of DMSO wells. GFP response vs DMSO, % at 10 µM;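 active means GFP response relative to DMSO above a set limit, near screen average plus 3 SD, cut at about 150% in these data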;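 further: median GFP channel fluorescence of the gated AGP1 strain per well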
MEP2-GFP yeast – modulators of MEP2-GFP levels in yeast, primary screen, S. cerevisiae, multiplex flow cytometry, MLPCN library. S. cerevisiae MEP2-GFP strain, 3 h; 100% = DMSO control level. GFP response vs DMSO, % at 10 µM. 330,000 tested, 0.51% active;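 active means GFP response versus DMSO above a set limit, roughly screen mean plus 3 SD, cut at about 180% in these data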;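 further: median GFP fluorescence of the barcode-gated MEP2-GFP cells per well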
LAP4 TOR yeast – modulators of LAP4-GFP expression in yeast, primary screen, S. cerevisiae, multiplex flow cytometry, MLPCN library. 320,000 tested, 0.34% active. GFP response vs DMSO, % at 10 µM. 3 h; median GFP as percent of DMSO wells;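 active means GFP response vs DMSO above a set limit, about the screen mean plus 3 SD, cut at about 150% in these data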
RPL19A-GFP yeast – RPL19A-GFP expression modulators in yeast, primary screen, cell-based, S. cerevisiae, multiplex flow cytometry, MLPCN; S. cerevisiae RPL19A-GFP strain, 3 h; hits give low values; percent response vs DMSO, % at 10 µM; 330,000 tested, 0.3% active;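 active means percent response vs DMSO below 50%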;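 further: median channel GFP fluorescence of the barcoded RPL19A-GFP strain; ratio of sample median GFP to plate DMSO average so 100% = DMSO; lower means less RPL19A-GFP as with rapamycin TOR inhibition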
CIT2 TOR yeast – modulators of CIT2-GFP expression in yeast, primary screen, S. cerevisiae, GFP fusion, multiplex flow cytometry, MLPCN library; S. cerevisiae CIT2-GFP strain, 3 h; 100 means same as DMSO wells; 320,000 tested, 0.065% active; GFP response vs DMSO, % at 10 µM;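 active means GFP response relative to DMSO above a set limit, near the screen mean plus 3 SD, cut at about 150% in these data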;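 further: ratio of well median GFP fluorescence to mean of DMSO wells on the plate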
LAP4-GFP pick2 – LAP4-GFP expression modulators in yeast, confirmation, cell-based, second cherry pick, flow cytometry; S. cerevisiae LAP4-GFP strain, 3 h; 590 tested, 20% active; GFP response vs DMSO, % at 10 µM; shares compounds with LAP4 TOR yeast;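 active means GFP signal as percent of the solvent control above about 150%, meaning raised reporter expression, limit read from the data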;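 further: ratio of well median GFP fluorescence to plate DMSO mean so 100% = DMSO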
MEP2-GFP pick2 – modulators of MEP2-GFP levels in yeast, confirmation, S. cerevisiae, flow cytometry GFP, second cherry picks; AID 2622, 2010; shares compounds with LAP4 TOR yeast; GFP response vs DMSO, % at 10 µM; S. cerevisiae MEP2-GFP strain, 3 h; 590 tested, 10% active;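 active means GFP signal above 150% of the solvent control wells, that is a rise of more than half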;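 further: median channel GFP fluorescence of all gated yeast cells per well; ratio of median GFP to plate DMSO average so 100% = DMSO level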
RPL19A GFP CP2 – RPL19A-GFP modulators in TOR pathway yeast, confirmation, cell-based, S. cerevisiae, flow cytometry, second cherry pick | GFP response vs DMSO, % at 10 µM | shares compounds with LAP4 TOR yeast | 590 tested, 3% active | S. cerevisiae RPL19A-GFP strain, 3 h; hits give low values; 100% means same as DMSO wells | AID 2623, 2010;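 active means under 65% GFP response relative to DMSO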;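 further: median GFP channel fluorescence per well over the all cells gate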
CIT2 GFP CP2 – modulators of CIT2-GFP expression in yeast, confirmation, flow cytometry, second cherry pick, single plex; shares compounds with LAP4 TOR yeast; S. cerevisiae CIT2-GFP strain, 3 h; DMSO control wells read 100%; GFP response vs DMSO, % at 10 µM; 590 tested, 8% active; AID 2624, 2010;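 active means GFP response vs DMSO above about 150%, limit read from the data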;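 further: median green fluorescence per well over all gated yeast cells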
AGP1 GFP CP2 – AGP1-GFP expression modulators, hit retest, confirmation, cell-based, flow cytometry, S. cerevisiae, cherry pick set 2. shares compounds with LAP4 TOR yeast. S. cerevisiae AGP1-GFP strain, 3 h. percent response vs DMSO, % at 10 µM. 590 tested, under 10 active;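 active means over 150 percent of DMSO response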;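 further: median GFP channel fluorescence over all cells without mother daughter split; sample median GFP divided by mean DMSO control so 100% equals DMSO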
Yeast autofluor – compound autofluorescence in yeast s288c, dose response, artefact control for yeast TOR pathway GFP screen, s288c strain | fluorescence change (kMESF span) at 33 µM | shares compounds with LAP4 TOR yeast | S. cerevisiae s288c, 520 nm autofluorescence, flow cytometry, 3 h; hits give high values; zero means same as solvent-only cells | 610 tested, under 10 active;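 active means fluorescence span over the dose series, or activity score, above about 33, limit read from the data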
Active calls of the source: *; / = no result given. Hits are enriched below; roughly 0.93% of the tested compounds scored in any of these assays.

SMILES	AGP1-GFP MLPCN	MEP2-GFP yeast	LAP4 TOR yeast	RPL19A-GFP yeast	CIT2 TOR yeast	LAP4-GFP pick2	MEP2-GFP pick2	RPL19A GFP CP2	CIT2 GFP CP2	AGP1 GFP CP2	Yeast autofluor
Cc1ccc2nc3c(cc(C(=O)NCC4CCCO4)c(=N)n3C3CCCC3)c(=O)n2c1 (stereo not given)	89	104	88	51	94	105	110	98	104	102	/
Oc1ccc2ccccc2c1/C=N/Nc1nnc(-c2ncc[nH]2)c2ccccc12	72	194*	277*	92	111	/	/	/	/	/	40*
CCN(CC)c1ccc(/C=C2\C(=O)c3ccc(C(=O)O)cc3C2=O)cc1	116	323*	235*	115	228*	277*	391*	121	263*	106	8.9
CC(C)(C)C(=O)NC(=S)NNC(=O)c1sc2ccccc2c1Cl	101	118	233*	82	95	/	/	/	/	/	0
CN(C)S(=O)(=O)c1ccc(N2CCCC2)c(C(=O)NNC(=O)COc2ccccc2F)c1	101	96	100	100	104	/	/	/	/	/	/
NC(=O)c1nsc(C(=O)N(CC(=O)NCc2ccccc2)c2cccc(F)c2)c1N	105	96	98	96	109	/	/	/	/	/	/
O=C(Nc1ccc([N+](=O)[O-])cc1)c1ccccc1F	97	103	91	106	99	/	/	/	/	/	/
C[C@@]12C(=O)Nc3ccc(Cl)cc3C(=O)N1[C@H]1c3ccccc3OC[C@@H]1[C@@H]2c1ccccc1	90	94	157*	104	86	132	121	96	92	98	/
C=CCOc1ccc(/C=C/C(=O)OCC(=O)N2CCC(c3ccccc3)=N2)cc1	122	174	170*	116	171*	98	102	98	98	98	/
COc1cccc(/C=C2\C(=O)N(c3cccc(C)c3)C(=O)c3ccccc32)c1	94	96	154*	96	74	/	/	/	/	/	0
COc1ccc(N(C(=O)CNC(=O)c2cccs2)C(C(=O)NC2CCCC2)c2ccncc2)cc1 (stereo not given)	95	91	96	95	96	/	/	/	/	/	/
Cc1ccc(CNc2nc(N)c([N+](=O)[O-])c(Nc3ccc(F)cc3)n2)cc1	102	103	100	102	111	/	/	/	/	/	/
CCc1c(C)c(C#N)c2nc3ccccc3n2c1NCc1ccccn1	86	99	88	92	91	/	/	/	/	/	/
COc1ccc(/C(C)=N/Nc2ccccc2Cl)c(O)c1	46	146	94	63	97	98	108	107	109	97	/
Cc1cc(=O)nc2c3ccccc3n(CC(=O)NCCCN3CCCCC3C)n12 (stereo not given)	93	97	98	96	96	/	/	/	/	/	/
O=[N+]([O-])c1cc(CN2CCCC2)c2cccnc2c1O	94	97	99	89	88	/	/	/	/	/	/
COc1cccc(N2CCN(c3ccc4nnc(CCC(=O)Nc5ccc(F)cc5F)n4n3)CC2)c1	98	89	84	96	98	/	/	/	/	/	/
COc1ccc(C2/C(=C(/O)c3ccc(C)cc3)C(=O)C(=O)N2C)c(OC)c1 (stereo not given)	101	101	102	102	100	/	/	/	/	/	/
O=C(OCc1cnc(Cl)s1)c1ccccc1Cl	75	97	100	95	84	/	/	/	/	/	/
N#Cc1ccc(C(=O)N2CCN(S(=O)(=O)c3ccc(Cl)s3)CC2)cc1	99	92	95	98	100	/	/	/	/	/	/
COc1ccc(Cc2nc3ccc(C(=O)N(C)C(C)c4ccon4)cc3o2)cc1 (stereo not given)	106	82	190*	101	98	100	101	98	96	100	/
Cc1ccc(Cn2c(=N)c(C(=O)NCc3ccco3)cc3c(=O)n4ccccc4nc32)cc1	19	155	97	71	102	/	/	/	/	/	/
O=C(c1ccc2oc(CCc3ccccc3)nc2c1)N1CC[C@H](O)C1	108	119	101	106	107	/	/	/	/	/	/
Cc1nn(C(C)C(=O)c2cccc(Cl)c2)c(C)c1[N+](=O)[O-] (stereo not given)	98	113	104	104	105	/	/	/	/	/	/
[O-][n+]1cccc2c(Br)cc(Br)c(O)c21	108	100	163*	101	118	/	/	/	/	/	1.1
Cc1cc(/C=C2/SC(=S)N(c3cccc(Cl)c3)C2=O)c(C)n1-c1cccnc1	106	154	154*	107	120	/	/	/	/	/	3.5
CC(C)(C)N1CC(C(=O)O)CC1=O (stereo not given)	95	104	85	83	/	/	/	/	/	/	/
